These results are taken from PubChem BioAssay (EPA / NIEHS).

Calls of active or inactive are those of the source. The calls were made as follows: active = hit-call score of the fitted dose curve at least 0.9, where 1 is the maximum; inactive = score below 0.9.

Read-out in this test: Monocyte Chemoattractant Protein-1 (MCP1), CCL2 (gene 6347)
Briefly: BSK_3C_MCP1: BioMAP Diversity Plus: 3C Assay for Monocyte Chemoattractant Protein-1 (MCP1) Biomarker Activity (AID 2283017). The settings on record: primary human endothelial cells (HUVEC); actives raise or lower the signal. How it is done:
BSK_3C is a cell-based, multiplexed-readout assay that uses umbilical vein endothelium, a human vascular primary cell, with measurements taken at 24 hours after chemical dosing in a 96-well plate.BSK_3C_MCP1 is an assay component measured in the BSK_3C assay. It measures MCP-1 antibody related to regulation of gene expression using ELISA technology.Data from the assay component BSK_3C_MCP1 was analyzed into 1 assay endpoint. This assay endpoint, BSK_3C_MCP1, was analyzed with bidirectional fitting relative to DMSO as the negative control and baseline of activity. Using a type of binding reporter, gain or loss-of-signal activity can be used to understand changes in the signaling as they relate to the gene CCL2. Furthermore, this assay endpoint can be referred to as a primary readout, because this assay has produced multiple assay endpoints where this one serves a signaling function. To generalize the intended target to other relatable targets, this assay endpoint is annotated to the cytokine intended target family, where the subfamily is chemotactic factor.
The levels of cell surface (or secreted, indicated by the prefix "s") biomarker endpoints were measured by ELISA. Overt cytotoxicity to cells in confluent adherent cultures (all systems other than the BT system) was assessed by measuring total protein levels using sulforhodamine B (SRB) staining in parallel cultures at the time of biomarker measurements, indicated as SRB endpoints. For proliferation assays for adherent cell types, individual cell types are cultured at sub-confluence and relative cell numbers quantified by SRB staining at time points optimized for each system (48 h: 3C and CASM3C systems; 72 h: BT and HDF3CGF systems; 96 h: SAg system). SRB was performed by staining cells with 0.1% SRB after fixation with 10% TCA and reading wells at 560 nm.Viability and proliferation of PBMC (T cells) was quantified by Alamar Blue reduction for the SAg and BT systems. For PBMC viability (referred to as PBMC Cytotoxicity within the assay endpoint names), cells were plated (75,000/well in a 96-well plate) and then chemical samples added for 1 h before addition of activators, SEB and TSST-1 (20 ng/mL final concentration each). Cells were incubated for 90 h. Then, Alamar Blue (20 uL/well) (Invitrogen, Cat DAL1100) was added for 6 h, and the plates were read with a fluorescence microplate reader at 546/580 nm (excitation/emission). For PBMC proliferation, cells were plated and activated as above but incubated for only 16 h prior to addition of Alamar Blue. Plates were read after 6 h.
Take `N#Cc1cccnc1`: the result was inactive.
On to `CC(C=O)Cc1ccc2c(c1)OCO2` (stereo not given), for which the outcome was inactive.
As for `O=S(=O)(c1ccc(Cl)cc1)c1cc(Cl)c(Cl)cc1Cl`, the AC50 is 20 µM (active).
Regarding `CC(C)(COCC1CO1)COCC1CO1` (stereo not given), the outcome was inactive.
Turning to `Oc1ccc(Cc2ccc(O)cc2)cc1`, the result was inactive.
The same measure, in the same setting: in the case of `O=C(N[C@H]1CN2CCC1CC2)c1ccc2c(c1)OCCO2` it was “inactive”; in that of `OC(Cc1ccccc1Cl)(Cn1[nH]cnc1=S)C1(Cl)CC1` (stereo not given), “inactive”.
On the same count and under the same terms, in the case of `CCN(CC)C(=O)C(Cl)=C(C)OP(=O)(OC)OC` it was “inactive”; in that of `CCOP(=S)(OCC)SCS(=O)(=O)C(C)(C)C`, “inactive”.
Turning to `Cc1ccc2nc3sc(=O)sc3nc2c1`, the AC50 was 7.34 µM (active).
On the same count and under the same terms, the result for `c1ccc(-c2cccc(-c3ccccc3)c2)cc1` reads 12.4 µM (active); that for `O=S(=O)(C(Cl)(Cl)Cl)C(Cl)(Cl)Cl`, 1.9 µM (active).
For the molecule `O=C(O)C1(c2ccc3c(c2)OC[C@H](Cc2ccc(-c4ccccc4)cc2)[C@H]3O)CCCC1`, the AC50 was 23.6 µM (active).
As to `NC(=O)CCl`, the outcome was inactive.
`Cc1c([N+](=O)[O-])c(C)c([N+](=O)[O-])c(C(C)(C)C)c1[N+](=O)[O-]`: the result was inactive.
For `Oc1c(Br)cc(Br)cc1Br`, the AC50 is 32.9 µM (active).
Still for that read-out and setting: in the case of `Cc1ccccc1OP(=O)(Oc1ccccc1)Oc1ccccc1` it was 31 µM (active).
As for `CCOP(=O)(OCC)SCCSCC`, the result was inactive.
`OCCN(CCO)CCO`: the outcome was inactive.
In the case of `CCCCCCCCCCCCN(C)C`, the outcome was inactive.
On the same count and under the same terms, the result for `CN(C)C(=S)S` reads “inactive”.
The same measure, in the same setting: in the case of `O=C(O)COc1cc(Cl)c(Cl)cc1Cl` it was “inactive”; in that of `Oc1c(Cl)cc(Cl)cc1Cl`, “inactive”; in that of `COc1ccccc1N`, “inactive”.
As to `O=C(CCl)NCO`, the outcome was inactive.
Regarding `CCOC(=O)CCN(SN(C)C(=O)Oc1cccc2c1OC(C)(C)C2)C(C)C`, the AC50 was 27.1 µM (active).
Consider `CC(C)=CC1C(C(=O)OCc2cccc(Oc3ccccc3)c2)C1(C)C` (stereo not given), for which the result was inactive.
Still for that read-out and setting: the result for `CC(C)(C)c1cc([N+](=O)[O-])cc(C(C)(C)C)c1O` reads “inactive”.
For the molecule `Cc1ccccc1OP(=O)(Oc1ccccc1C)Oc1ccccc1C`, the AC50 is 10.2 µM (active).
As to `CCCCCCCCCCCCc1cccc(S(=O)(=O)O)c1`, the result was inactive.
As to `Cc1cc(Cl)ccc1OC(C)C(=O)O` (stereo not given), the result was inactive.
The same measure, in the same setting: in the case of `CC(C)O.CC(C)O.OCCN(CCO)CCO.OCCN(CCO)CCO.[Ti]` it was “inactive”.
The same measure, in the same setting: in the case of `CCCCOC(=O)COC(=O)c1ccccc1C(=O)OCCCC` it was “inactive”.
In the case of `CCOP(=S)(OCC)OP(=S)(OCC)OCC`, the AC50 was 26.5 µM (active).
On to `COCC(=O)N(c1c(C)cccc1C)[C@H](C)C(=O)OC`, for which the result was inactive.
Turning to `CCOC(=O)C(SP(=S)(OC)OC)c1ccccc1` (stereo not given), the AC50 was 3.97 µM (active).
With `Cc1cc(C)cc(C)c1`, the result was inactive.
The same measure, in the same setting: in the case of `CC(C)(C)c1ccccc1O` it was “inactive”; in that of `CCOC(=O)CC(=O)CCl`, “inactive”; in that of `CCCCN(CCCC)C(=S)[S-].CCCCN(CCCC)C(=S)[S-].[Ni+2]`, “inactive”.
